Laboratory results as given in PubChem BioAssay (Tox21).
Results filed as inconclusive are left out. Where a call stands in place of a potency, no number is given. Some structures have more than one record in an assay (separate samples or runs), and their calls can disagree. Activity calls are given as the source filed them. Unless noted, calls follow the shape of the full dose curve.

How the values were obtained:
[1] = target: Peroxisome proliferator-activated receptor delta (Homo sapiens) (UniProt Q03181); experiment: qHTS assay to identify small molecule agonists of the peroxisome proliferator-activated receptor delta (PPARd) signaling pathway (AID 743212)
Peroxisome proliferator-activated receptor delta (Homo sapiens), sequence (Q03181 whole entry, looked up): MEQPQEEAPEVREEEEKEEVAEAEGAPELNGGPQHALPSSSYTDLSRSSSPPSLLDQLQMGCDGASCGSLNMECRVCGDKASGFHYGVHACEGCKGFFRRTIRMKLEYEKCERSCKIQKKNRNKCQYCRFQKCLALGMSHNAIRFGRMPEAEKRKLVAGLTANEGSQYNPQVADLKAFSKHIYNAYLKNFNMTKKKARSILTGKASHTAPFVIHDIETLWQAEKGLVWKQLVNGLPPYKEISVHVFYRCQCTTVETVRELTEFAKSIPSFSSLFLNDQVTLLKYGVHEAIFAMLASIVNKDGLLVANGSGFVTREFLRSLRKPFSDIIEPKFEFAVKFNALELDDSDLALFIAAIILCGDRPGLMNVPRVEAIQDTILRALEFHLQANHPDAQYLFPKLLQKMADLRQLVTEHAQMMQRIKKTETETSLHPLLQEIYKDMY
Method in brief: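 GeneBLAzer UAS-bla HEK293H cells carrying a PPARδ construct were exposed to compounds at 37 °C. Beta-lactamase activity was read by FRET fluorescence after 2 h at room temperature with LiveBLAzer B/G substrate.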

[2] = qHTS assay to identify small molecule antagonists of the peroxisome proliferator-activated receptor delta (PPARd) signaling pathway - cell viability counter screen (AID 743213; active = well fitted curve in the direction sought with a large enough effect in the repeat runs; an effect the other way counts as inactive or inconclusive; also: nearly all actives have a fitted effect of over 50% in size; also: potency is read from the fitted curve at half-maximal effect)
Method in brief: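 Agonist-stimulated (L165041, 300 nM final) HEK293H PPARd UAS-bla cells are exposed to compounds for 17 h at 37 C, and ATP-based luminescence (CellTiter-Glo) from the same wells reports cytotoxicity.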

[3] = qHTS assay to identify small molecule agonists of the farnesoid-X-receptor (FXR) signaling pathway - cell viability counter screen (AID 743218; active = well fitted curve in the direction sought with a large enough effect in the repeat runs; an effect the other way counts as inactive or inconclusive; also: nearly all actives have a fitted effect of over 45% in size)
Method in brief: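 FXR-UAS-bla HEK 293T cells exposed to compounds for 16 h at 37C. Cytotoxicity read in the same wells by CellTiter-Glo luminescence after 30 min at room temperature, following the beta-lactamase FRET read.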

[4] = qHTS assay to identify small molecule antagonists of the farnesoid-X-receptor (FXR) signaling pathway - cell viability counter screen (AID 743221; active = well fitted cell-killing curve with a large enough effect in the repeat runs, not every such curve was filed as active; also: nearly all actives have a fitted effect of over 50% in size)
Method in brief: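 CellTiter-Glo, 30 min RT, luminescence; same wells as the LiveBLAzer FRET read. Cells: FXR-UAS-bla HEK 293T. Treatment: compound with chenodeoxycholic acid 50 uM final, 16 h at 37 C.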

[5] = qHTS assay to identify small molecule agonists of the vitamin D receptor (VDR) signaling pathway - cell viability counter screen (AID 743224; active = well fitted curve in the direction sought with a large enough effect in the repeat runs; an effect the other way counts as inactive or inconclusive; also: nearly all actives have a fitted effect of over 50% in size; also: potency is read from the fitted curve at half-maximal effect)
Method in brief: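 VDR-bla cells, 4 h after plating, exposed to compounds for 16 h at 37C; viability then read in the same wells as CellTiter-Glo luminescence after 30 min at room temperature, following the bla FRET read.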

[6] = qHTS assay to identify small molecule antagonists of the vitamin D receptor (VDR) signaling pathway - cell viability counter screen (AID 743225; active = well fitted curve in the direction sought with a large enough effect in the repeat runs; an effect the other way counts as inactive or inconclusive; also: nearly all actives have a fitted effect of over 50% in size)
Method in brief: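 Cytotoxicity toward the VDR-bla HEK 293T line was scored by ATP-based CellTiter-Glo luminescence, read in the wells already used for the beta-lactamase readout after 16 h compound treatment under 3 nM 1-alpha,25-dihydroxyvitamin D3 stimulation.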

[7] = qHTS assay to identify small molecule agonists of the NFkB signaling pathway (AID 1159509; active = well fitted curve in the direction sought with a large enough effect in the signal ratio in the repeat runs, not every such curve was filed as active; the % refers to the signal ratio; also: series mostly up to about 61 µM)
Method in brief: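 ME-180 NFkB-bla, 2,000 cells/well, overnight plating; cpd pinned in DMSO, 5 h 37 C; B/G FRET substrate 1.5 h RT; ex 405, em 460/530 nm.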

[8] = qHTS assay to identify small molecule agonists of the NFkB signaling pathway - cell viability counter screen (AID 1159515); also: series mostly up to about 61 µM; nearly all actives have a fitted effect of over 55% in size
Method in brief: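 NFkB-bla ME-180 cells, 2,000/well, plated overnight at 37 C; compound added for 5 hr at 37 C. Viability read in the same wells as the bla reporter, by CellTiter-Glo luminescence after 30 min at room temperature.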

[9] = qHTS assay to identify small molecule agonists of the endoplasmic reticulum stress response signaling pathway (AID 1159516; active = well fitted activation curve with a large enough effect in the signal ratio in the repeat runs, not every such curve was filed as active; the % refers to the signal ratio; also: potency is read from the fitted curve at half-maximal effect)
Method in brief: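 CellSensor ESRE-bla HeLa cells, 1,500 per well, plated overnight, then exposed to compounds for 5 hr at 37 C. Beta-lactamase reporter read with LiveBLAzer B/G FRET substrate after 2 hr at room temperature, 405 nm excitation, 460 and 530 nm emission.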

[10] = qHTS assay to identify small molecule antagonists of the retinoid-related orphan receptor gamma (ROR-gamma) signaling pathway - cell viability counter screen (AID 1159520; active = well fitted curve in the direction sought with a large enough effect in the repeat runs; an effect the other way counts as inactive or inconclusive; also: nearly all actives have a fitted effect of over 50% in size)
Method in brief: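 Tet-on ROR gamma CHO cells were given compounds for 2 hr, then doxycycline hyclate at 1 uM final, and incubated 16 hr at 37 C. Viability was measured as ATP content by CellTiter-Glo luminescence.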

[11] = target: Nuclear receptor ROR-gamma (Homo sapiens) (UniProt P51449); experiment: qHTS assay to identify small molecule antagonists of the retinoid-related orphan receptor gamma (ROR-gamma) signaling pathway (AID 1159521; active = well fitted curve in the direction sought with a large enough effect in the repeat runs; an effect the other way counts as inactive or inconclusive; also: nearly all actives have a fitted effect of over 50% in size; also: potency is read from the fitted curve at half-maximal effect)
Method in brief: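 Readout: ONE-Glo luciferase luminescence, 30 min at room temperature. System: Tet-on RORγ CHO, RORE-LUC. Sequence: compound 2 h, doxycycline 1 uM final, 16 h at 37 C.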

[12] = qHTS assay to identify small molecule agonists of the AP-1 signaling pathway - cell viability counter screen (AID 1159525); also: nearly all actives have a fitted effect of over 55% in size
Method in brief: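 AP-1-bla ME-180 cells in Opti-MEM with 0.5% dialyzed FBS, compound exposure 5 h at 37 C in 15-point titration. Viability read in the same wells as ATP content by CellTiter-Glo luminescence, normalised to tetra-n-octylammonium bromide and DMSO controls.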

[13] = qHTS assay to identify small molecule agonists of the AP-1 signaling pathway (AID 1159526)
[14] = target: Retinoic acid receptor RXR-alpha (Homo sapiens) (UniProt P19793); experiment: qHTS assay to identify small molecule agonists of the RXR signaling pathway (AID 1159527); also: nearly all actives have a fitted effect of over 35% in size; also: potency is read from the fitted curve at half-maximal effect
Retinoic acid receptor RXR-alpha (Homo sapiens), sequence (P19793 whole entry, looked up): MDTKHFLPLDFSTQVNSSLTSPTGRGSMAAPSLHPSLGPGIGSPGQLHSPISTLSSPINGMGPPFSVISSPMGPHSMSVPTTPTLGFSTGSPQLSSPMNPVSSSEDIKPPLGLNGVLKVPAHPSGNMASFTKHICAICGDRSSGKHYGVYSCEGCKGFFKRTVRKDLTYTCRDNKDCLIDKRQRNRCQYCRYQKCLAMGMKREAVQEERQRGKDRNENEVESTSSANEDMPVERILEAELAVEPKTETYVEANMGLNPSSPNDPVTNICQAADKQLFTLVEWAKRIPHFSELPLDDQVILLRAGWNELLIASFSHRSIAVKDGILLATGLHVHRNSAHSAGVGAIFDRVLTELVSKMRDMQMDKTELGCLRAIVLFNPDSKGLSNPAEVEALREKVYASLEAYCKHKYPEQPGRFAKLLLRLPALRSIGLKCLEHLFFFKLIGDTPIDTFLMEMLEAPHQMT
Method in brief: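 Reporter activation is measured as beta-lactamase activity via FRET substrate cleavage (emission 460/530 nm) in HEK 293T cells expressing an RXR-alpha-driven bla construct, following 16 hr compound exposure at 37 C.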

[15] = target: Peroxisome proliferator-activated receptor delta (Homo sapiens) (UniProt Q03181); experiment: qHTS assay to identify small molecule antagonists of the peroxisome proliferator-activated receptor delta (PPARd) signaling pathway (AID 743215; active = well fitted inhibition curve with a large enough effect in the signal ratio in the repeat runs, not every such curve was filed as active; the % refers to the signal ratio; also: series mostly up to about 62 µM)
Method in brief: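 PPARd-bla HEK293H cells (UAS-bla reporter) preincubated 5 h, then given compound plus 300 nM final L165041 agonist for 17 h at 37 C. Beta-lactamase activity read by LiveBLAzer B/G FRET substrate fluorescence after 2 h at room temperature.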

[16] = target: Vitamin D3 receptor (Homo sapiens) (UniProt P11473); experiment: qHTS assay to identify small molecule agonists of the vitamin D receptor (VDR) signaling pathway (AID 743222)
Vitamin D3 receptor (Homo sapiens), sequence (P11473 whole entry, looked up): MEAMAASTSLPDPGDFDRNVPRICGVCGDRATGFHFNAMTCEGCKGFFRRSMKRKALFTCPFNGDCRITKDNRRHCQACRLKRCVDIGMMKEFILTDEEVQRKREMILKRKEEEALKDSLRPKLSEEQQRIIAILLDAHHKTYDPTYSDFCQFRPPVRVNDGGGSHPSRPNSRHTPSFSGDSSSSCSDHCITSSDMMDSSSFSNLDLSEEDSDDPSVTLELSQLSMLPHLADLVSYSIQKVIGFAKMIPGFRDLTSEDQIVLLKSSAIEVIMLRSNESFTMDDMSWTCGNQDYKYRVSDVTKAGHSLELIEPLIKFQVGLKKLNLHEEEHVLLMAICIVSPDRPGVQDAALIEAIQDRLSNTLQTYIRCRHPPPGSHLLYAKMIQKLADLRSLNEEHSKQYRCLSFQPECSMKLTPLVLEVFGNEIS
Method in brief: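 VDR-bla cells plated 4 h at 37 C, then exposed to compounds for 16 h at 37 C. Beta-lactamase reporter activity measured by fluorescence after 2 h room-temperature loading with LiveBLAzer B/G FRET substrate.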

[17] = target: Vitamin D3 receptor (Homo sapiens) (UniProt P11473); experiment: qHTS assay to identify small molecule antagonists of the vitamin D receptor (VDR) signaling pathway (AID 743223; active = well fitted inhibition curve with a large enough effect in the signal ratio in the repeat runs, not every such curve was filed as active; the % refers to the signal ratio)
Method in brief: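 After VDR-bla cells are plated and left 4 h at 37C, DMSO-dissolved compounds and 3 nM (final) calcitriol agonist are added. Incubation continues 16 h at 37C; FRET beta-lactamase substrate then develops 2 h at room temperature.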

[18] = qHTS assay to identify small molecule agonists of the endoplasmic reticulum stress response signaling pathway - cell viability counter screen (AID 1159517)
Method in brief: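 ESRE-bla HeLa cells, 1,500 per well, seeded overnight then treated with compounds for 5 hr at 37 C. After the beta-lactamase read, viability in the same wells is measured by CellTiter-Glo luminescence after 30 min at room temperature.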

[19] = target: Bile acid receptor (Homo sapiens) (UniProt Q96RI1); experiment: qHTS assay to identify small molecule antagonists of the farnesoid-X-receptor (FXR) signaling pathway (AID 743217; active = well fitted inhibition curve with a large enough effect in the signal ratio in the repeat runs, not every such curve was filed as active; the % refers to the signal ratio)
Bile acid receptor (Homo sapiens), sequence (Q96RI1 whole entry, looked up): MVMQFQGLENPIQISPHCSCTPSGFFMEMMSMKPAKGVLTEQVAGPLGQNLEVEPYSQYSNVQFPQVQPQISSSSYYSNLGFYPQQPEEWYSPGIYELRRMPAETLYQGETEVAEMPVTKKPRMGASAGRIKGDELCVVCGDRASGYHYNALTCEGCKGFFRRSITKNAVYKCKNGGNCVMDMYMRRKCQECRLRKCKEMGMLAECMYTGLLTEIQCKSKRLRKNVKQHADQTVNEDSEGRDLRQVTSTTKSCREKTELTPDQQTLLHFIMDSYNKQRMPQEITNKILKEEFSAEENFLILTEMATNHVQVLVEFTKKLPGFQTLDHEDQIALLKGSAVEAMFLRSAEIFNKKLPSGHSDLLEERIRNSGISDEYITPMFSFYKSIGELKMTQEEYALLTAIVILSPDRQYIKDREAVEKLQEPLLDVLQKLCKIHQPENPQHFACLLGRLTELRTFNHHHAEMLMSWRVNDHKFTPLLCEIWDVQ
Method in brief: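 FXR-UAS-bla HEK 293T cells (beta-lactamase reporter) given compound plus chenodeoxycholic acid (50 uM final), 16 h at 37C. LiveBLAzer B/G FRET substrate added for 2 h at room temperature; fluorescence read.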

[20] = target: Bile acid receptor (Homo sapiens) (UniProt Q96RI1); experiment: qHTS assay to identify small molecule agonists of the farnesoid-X-receptor (FXR) signaling pathway (AID 743220; active = well fitted activation curve with a large enough effect in the signal ratio in the repeat runs, not every such curve was filed as active; the % refers to the signal ratio)
Method in brief: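 Beta-lactamase reporter under UAS control in GeneBLAzer FXR HEK 293T cells (5000/well) measured with LiveBLAzer FRET substrate after 2 h at room temperature. Compound exposure lasted 16 h at 37C.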

Compound | outcome [1] | Potency [2] | Potency [3] | Potency [4] | Potency [5] | Potency [6] | outcome [7] | Potency [8] | Potency [9] | Potency [10] | Potency [11] | Potency [12] | outcome [13] | Potency [14] | Potency [15] | outcome [16] | outcome [17] | Potency [18] | Potency [19] | outcome [20]
C[C@]12CCC(=O)C=C1CC[C@@H]1[C@@H]2C(=O)C[C@@]2(C)[C@H]1CC[C@]2(O)C(=O)CO | inactive | 49 µM (active) and inactive | inactive | inactive | 24.5 µM (active) and inactive | inactive | inactive | inactive | inactive | inactive | inactive | inactive | inactive | inactive |  |  |  |  |  | 
Clc1nc(Cl)c(Cl)c(Cl)c1Cl | inactive | inactive | inactive | inactive | inactive | inactive | inactive | inactive | inactive | inactive | inactive | inactive | inactive | inactive | inactive | inactive | inactive | inactive |  | 
O=S(=O)(O)c1ccc(O)cc1 | inactive |  | inactive | inactive | inactive |  | inactive | inactive | inactive | inactive | inactive | inactive | inactive | inactive | inactive | inactive | inactive | inactive |  | 
CCCCC(CC)COP(=O)(OCC(CC)CCCC)OCC(CC)CCCC (stereo unspecified) | inactive |  | inactive | inactive | inactive |  | inactive | inactive | inactive | inactive | inactive | inactive | inactive | inactive | inactive | inactive | inactive | inactive | inactive | inactive
c1ccc2c(c1)c1cccc3ccc4cccc2c4c31 | inactive | inactive | inactive | inactive | inactive | inactive | inactive | inactive | 48.6 µM (active) | inactive | inactive | inactive | inactive | 43.4 µM (active) and inactive | inactive | inactive | inactive |  | inactive | inactive
CCCCC(CC)COC(=O)c1ccc(N(C)C)cc1 (stereo unspecified) | inactive | inactive | inactive | inactive | inactive | inactive | inactive | inactive | inactive | inactive | inactive | inactive | inactive | inactive | inactive | inactive | inactive | inactive |  | inactive
COC(=O)CCC(=O)OC | inactive |  | inactive | inactive | inactive | inactive | inactive | inactive | inactive | inactive | inactive | inactive | inactive | inactive | inactive | inactive | inactive |  | inactive | inactive
O=C(COc1ccc(Cl)cc1)N1CCN(Cc2ccc3c(c2)OCO3)CC1 | inactive |  |  | inactive | inactive |  | inactive | inactive | inactive | inactive | inactive | inactive | inactive |  | inactive | inactive | inactive | inactive |  | 
C[C@]12CC[C@H]3[C@@H](CCC4=CC(=O)CC[C@@]43C)[C@@H]1CC[C@@H]2C(=O)CO | inactive | inactive | inactive | inactive | inactive | inactive | inactive | inactive | inactive | inactive | 27.3 µM (active) | inactive | inactive |  |  | inactive |  | inactive |  | 
Cc1cccc(C(=O)O)c1 | inactive | inactive | inactive | inactive | inactive |  | inactive | inactive | inactive | inactive | inactive | inactive | inactive | 27.5 µM (active) | inactive | inactive | inactive |  |  | 
CC(C)OC=O | inactive | inactive | inactive | inactive | 52 µM (active) and inactive | inactive | inactive | inactive | inactive | inactive | inactive | inactive | inactive | inactive | inactive | inactive | inactive | inactive | inactive | inactive
CCOCCOCCO | inactive | inactive | inactive | inactive | inactive | inactive | inactive | inactive | inactive | inactive | inactive | inactive | inactive | inactive | inactive |  |  | inactive |  | 
OC(CCl)CCl | inactive |  | inactive | inactive | inactive | inactive | inactive | inactive | inactive | inactive | inactive | inactive | inactive | inactive | inactive | inactive | inactive | inactive |  | 
CC(CCC(=O)O)(c1ccc(O)cc1)c1ccc(O)cc1 | inactive | inactive | inactive | inactive | inactive | inactive | inactive | inactive | inactive | inactive | inactive | inactive | inactive | inactive | inactive | inactive | inactive | inactive | inactive | inactive
CCCCOCCOCCOCCO | inactive |  | inactive | inactive | inactive | inactive | inactive | inactive | inactive | inactive | inactive | inactive | inactive | inactive | inactive | inactive | inactive |  |  | 
